# Data as given in article PMC7862700, “An all-to-all approach to the identification of sequence-specific readers for epigenetic DNA modifications on cytosine”.
# Tests used:
# Experiment in all cases: DAPPL (digital affinity profiling via proximity ligation, sequencing); 10 mM Tris-HCl pH 7.5, 50 mM NaCl, 1 mM DTT, 4% glycerol, room temperature, 30 min; GST-TFs on glutathione beads, 16-mer random dsDNA library, 0.1% formaldehyde crosslink after washing; high values mean tight binding
# FEV = target: T1, FEV (Homo sapiens, UniProt Q99581 1-238); settings: protein: recombinant; tags: N-terminal GST; dsDNA, one strand shown
# T1 sequence: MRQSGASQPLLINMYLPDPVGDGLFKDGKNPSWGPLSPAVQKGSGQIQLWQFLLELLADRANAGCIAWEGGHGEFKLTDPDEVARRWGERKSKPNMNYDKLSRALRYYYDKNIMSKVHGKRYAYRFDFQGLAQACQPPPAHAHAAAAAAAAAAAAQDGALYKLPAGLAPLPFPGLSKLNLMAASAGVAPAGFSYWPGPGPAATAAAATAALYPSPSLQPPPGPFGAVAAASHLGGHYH
# Outline: (§1)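 Sequencing on an Illumina NextSeq500 followed washing, crosslinking with 0.1% formaldehyde, proximity ligation (BsaI/T4 ligase, 1 h, 37 °C) and PCR amplification of pools that had been incubated for 30 min at room temperature with 200 nmole of a random double-stranded 16-mer DNA library in Tris/NaCl/DTT/glycerol buffer. Each pool held DNA-barcoded human transcription factors, expressed in yeast as GST fusions and captured on glutathione beads, plus a tag-only sample. Binding signal is a hexamer's read frequency for a factor divided by its frequency in the tag-only sample.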
# ETV5 = ETV5 (Homo sapiens, UniProt P41161 1-510); settings: protein: recombinant; tags: N-terminal GST; dsDNA, one strand shown
# Outline: as §1
# HSF1 = HSF1 (Homo sapiens, UniProt Q00613 1-529); settings: protein: recombinant; tags: N-terminal GST; chain copies: 3; dsDNA, one strand shown
# Outline: as §1
# SPIC = target: T2, SPIC (Homo sapiens, UniProt Q8N5J4 1-248); settings: protein: recombinant; tags: N-terminal GST; dsDNA, one strand shown
# T2 sequence: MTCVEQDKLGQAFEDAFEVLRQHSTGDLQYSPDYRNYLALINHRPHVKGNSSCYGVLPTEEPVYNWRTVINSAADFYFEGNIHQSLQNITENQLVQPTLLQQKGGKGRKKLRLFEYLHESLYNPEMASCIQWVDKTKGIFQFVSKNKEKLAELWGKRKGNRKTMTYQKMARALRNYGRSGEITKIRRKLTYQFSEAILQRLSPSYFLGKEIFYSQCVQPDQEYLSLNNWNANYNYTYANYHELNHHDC
# Outline: as §1
# ELF4 = ELF4 (Homo sapiens, UniProt Q99607 1-663); settings: protein: recombinant; tags: N-terminal GST; dsDNA, one strand shown
# Outline: as §1
# ELK4 = target: T3, ELK4 (Homo sapiens, UniProt P28324-2 1-405); settings: protein: recombinant; tags: N-terminal GST; dsDNA, one strand shown
# T3 sequence: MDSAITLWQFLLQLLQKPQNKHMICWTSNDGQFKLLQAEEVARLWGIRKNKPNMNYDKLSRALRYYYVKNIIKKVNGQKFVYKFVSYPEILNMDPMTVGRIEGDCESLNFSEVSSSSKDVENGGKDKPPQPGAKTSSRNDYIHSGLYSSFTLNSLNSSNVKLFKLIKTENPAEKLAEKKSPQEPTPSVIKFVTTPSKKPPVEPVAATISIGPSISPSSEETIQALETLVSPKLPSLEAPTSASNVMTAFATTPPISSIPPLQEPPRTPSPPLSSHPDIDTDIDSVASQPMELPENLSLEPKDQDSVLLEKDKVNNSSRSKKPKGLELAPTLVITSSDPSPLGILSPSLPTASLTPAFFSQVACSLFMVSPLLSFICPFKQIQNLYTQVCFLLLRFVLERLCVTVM
# Outline: as §1
# ETV2 = target: T4, ETV2 (Homo sapiens, UniProt O00321 1-342); settings: protein: recombinant; tags: N-terminal GST; dsDNA, one strand shown
# T4 sequence: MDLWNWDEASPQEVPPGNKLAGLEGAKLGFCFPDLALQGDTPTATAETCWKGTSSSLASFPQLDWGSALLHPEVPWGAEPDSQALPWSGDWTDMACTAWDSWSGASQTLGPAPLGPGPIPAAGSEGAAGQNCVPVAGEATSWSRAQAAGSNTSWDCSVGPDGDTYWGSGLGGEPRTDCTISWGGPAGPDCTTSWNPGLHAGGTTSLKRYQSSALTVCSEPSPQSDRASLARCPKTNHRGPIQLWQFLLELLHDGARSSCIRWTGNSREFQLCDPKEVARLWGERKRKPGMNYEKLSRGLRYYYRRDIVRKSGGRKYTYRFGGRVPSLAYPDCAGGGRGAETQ
# Outline: as §1
# ELF3 = target: T5, ELF3 (Homo sapiens, UniProt P78545 1-371); settings: protein: recombinant; tags: N-terminal GST; dsDNA, one strand shown
# T5 sequence: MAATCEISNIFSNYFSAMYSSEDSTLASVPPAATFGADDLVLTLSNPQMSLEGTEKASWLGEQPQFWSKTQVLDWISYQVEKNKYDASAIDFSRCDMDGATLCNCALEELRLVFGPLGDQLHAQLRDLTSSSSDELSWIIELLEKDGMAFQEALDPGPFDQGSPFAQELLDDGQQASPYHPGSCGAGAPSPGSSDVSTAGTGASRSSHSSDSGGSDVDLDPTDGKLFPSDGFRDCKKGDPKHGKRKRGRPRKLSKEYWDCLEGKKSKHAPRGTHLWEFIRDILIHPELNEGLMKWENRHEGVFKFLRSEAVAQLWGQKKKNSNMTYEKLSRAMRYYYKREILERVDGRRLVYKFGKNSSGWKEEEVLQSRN
# Outline: as §1
# CRX = CRX (Homo sapiens, UniProt O43186 1-299); settings: protein: recombinant; tags: N-terminal GST; dsDNA, one strand shown
# Outline: as §1
# ETV1 = ETV1 (Homo sapiens, UniProt P50549 1-477); settings: protein: recombinant; tags: N-terminal GST; dsDNA, one strand shown
# Outline: as §1
# ERF = target: T6, ERF (Homo sapiens, UniProt P50548 1-548); settings: protein: recombinant; tags: N-terminal GST; dsDNA, one strand shown
# T6 sequence: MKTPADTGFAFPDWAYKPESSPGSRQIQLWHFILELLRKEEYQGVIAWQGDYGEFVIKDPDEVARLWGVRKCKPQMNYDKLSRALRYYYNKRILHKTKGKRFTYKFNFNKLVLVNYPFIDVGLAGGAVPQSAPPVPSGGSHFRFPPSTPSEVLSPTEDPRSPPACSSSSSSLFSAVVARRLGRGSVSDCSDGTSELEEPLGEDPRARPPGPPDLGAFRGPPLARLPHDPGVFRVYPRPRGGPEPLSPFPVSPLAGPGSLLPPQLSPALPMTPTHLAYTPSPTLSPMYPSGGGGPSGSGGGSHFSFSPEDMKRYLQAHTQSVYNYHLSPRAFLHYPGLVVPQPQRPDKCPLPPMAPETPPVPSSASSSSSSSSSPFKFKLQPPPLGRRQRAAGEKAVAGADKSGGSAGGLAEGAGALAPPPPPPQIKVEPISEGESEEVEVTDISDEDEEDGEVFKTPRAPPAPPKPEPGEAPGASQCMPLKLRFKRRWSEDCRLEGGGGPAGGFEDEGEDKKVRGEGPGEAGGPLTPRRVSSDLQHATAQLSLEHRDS
# Outline: as §1
# ETV3L = target: T7, ETV3L (Homo sapiens, UniProt Q6ZN32 1-361); settings: protein: recombinant; tags: N-terminal GST; dsDNA, one strand shown
# T7 sequence: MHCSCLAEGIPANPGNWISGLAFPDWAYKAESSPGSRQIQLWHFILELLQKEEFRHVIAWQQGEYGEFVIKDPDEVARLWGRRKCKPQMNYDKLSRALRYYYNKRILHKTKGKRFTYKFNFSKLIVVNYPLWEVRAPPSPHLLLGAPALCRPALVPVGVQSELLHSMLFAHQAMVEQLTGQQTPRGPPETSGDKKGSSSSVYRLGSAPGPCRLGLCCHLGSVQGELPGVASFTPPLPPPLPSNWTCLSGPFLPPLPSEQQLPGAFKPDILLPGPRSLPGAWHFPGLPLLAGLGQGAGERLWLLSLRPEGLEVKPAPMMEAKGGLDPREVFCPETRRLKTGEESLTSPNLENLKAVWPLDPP
# Outline: as §1
# ETS2 = target: T8, ETS2 (Homo sapiens, UniProt P15036 1-469); settings: protein: recombinant; tags: N-terminal GST; dsDNA, one strand shown
# T8 sequence: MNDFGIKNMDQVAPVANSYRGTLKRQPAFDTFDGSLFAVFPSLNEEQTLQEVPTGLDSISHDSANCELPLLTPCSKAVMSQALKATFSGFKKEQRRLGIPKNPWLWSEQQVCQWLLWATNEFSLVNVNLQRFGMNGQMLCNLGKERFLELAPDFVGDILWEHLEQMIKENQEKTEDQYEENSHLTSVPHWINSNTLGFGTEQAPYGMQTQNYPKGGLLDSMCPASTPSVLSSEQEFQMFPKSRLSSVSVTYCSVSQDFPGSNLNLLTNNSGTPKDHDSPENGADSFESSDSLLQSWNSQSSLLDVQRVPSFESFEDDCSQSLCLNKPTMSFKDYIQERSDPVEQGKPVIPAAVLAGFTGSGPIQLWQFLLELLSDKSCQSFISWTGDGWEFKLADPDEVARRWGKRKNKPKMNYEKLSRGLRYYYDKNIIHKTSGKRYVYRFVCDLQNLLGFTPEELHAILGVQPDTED
# Outline: as §1
# SPDEF = target: T9, SPDEF (Homo sapiens, UniProt O95238 1-335); settings: protein: recombinant; tags: N-terminal GST; dsDNA, one strand shown
# T9 sequence: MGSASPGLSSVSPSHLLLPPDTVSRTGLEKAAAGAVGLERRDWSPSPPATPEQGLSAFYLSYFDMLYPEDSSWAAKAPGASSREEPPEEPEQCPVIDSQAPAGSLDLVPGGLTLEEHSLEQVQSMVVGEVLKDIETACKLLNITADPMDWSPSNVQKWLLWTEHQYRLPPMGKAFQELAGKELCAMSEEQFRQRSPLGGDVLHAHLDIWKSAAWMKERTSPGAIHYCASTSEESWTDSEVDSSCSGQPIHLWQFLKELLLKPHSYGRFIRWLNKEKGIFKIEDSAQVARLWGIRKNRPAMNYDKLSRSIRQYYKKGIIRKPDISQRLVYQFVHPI
# Outline: as §1
# ETV7 = target: T10, ETV7 (Homo sapiens, UniProt Q9Y603 1-341); settings: protein: recombinant; tags: N-terminal GST; dsDNA, one strand shown
# T10 sequence: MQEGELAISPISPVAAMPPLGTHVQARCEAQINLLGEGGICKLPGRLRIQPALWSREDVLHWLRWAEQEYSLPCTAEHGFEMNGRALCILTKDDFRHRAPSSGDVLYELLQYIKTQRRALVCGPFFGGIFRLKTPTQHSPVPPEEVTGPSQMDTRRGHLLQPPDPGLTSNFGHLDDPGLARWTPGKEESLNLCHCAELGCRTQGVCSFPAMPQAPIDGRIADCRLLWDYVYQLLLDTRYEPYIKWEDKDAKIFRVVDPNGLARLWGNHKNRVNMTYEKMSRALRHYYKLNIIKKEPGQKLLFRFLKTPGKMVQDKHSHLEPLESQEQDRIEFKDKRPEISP
# Outline: as §1
# ELF5 = target: T11, ELF5 (Homo sapiens, UniProt Q9UKW6-2 1-255); settings: protein: recombinant; tags: N-terminal GST; dsDNA, one strand shown
# T11 sequence: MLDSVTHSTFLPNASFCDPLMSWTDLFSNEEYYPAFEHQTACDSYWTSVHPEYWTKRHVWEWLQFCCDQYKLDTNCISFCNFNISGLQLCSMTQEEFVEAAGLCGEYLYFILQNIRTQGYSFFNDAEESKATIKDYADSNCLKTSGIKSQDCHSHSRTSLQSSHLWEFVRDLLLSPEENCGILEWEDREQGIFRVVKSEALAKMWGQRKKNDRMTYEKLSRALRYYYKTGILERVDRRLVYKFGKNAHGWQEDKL
# Outline: as §1
# ETV3 = target: T12, ETV3 (Homo sapiens, UniProt P41162-2 1-143); settings: protein: recombinant; tags: N-terminal GST; dsDNA, one strand shown
# T12 sequence: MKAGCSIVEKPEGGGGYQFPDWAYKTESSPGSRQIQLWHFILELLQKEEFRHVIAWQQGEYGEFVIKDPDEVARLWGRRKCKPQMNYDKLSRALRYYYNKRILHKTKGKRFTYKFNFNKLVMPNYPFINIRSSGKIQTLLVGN
# Outline: as §1
# ETV6 = ETV6 (Homo sapiens, UniProt P41212 1-452); settings: protein: recombinant; tags: N-terminal GST; dsDNA, one strand shown
# Outline: as §1
# Chain of ETV6 (P41212 whole entry): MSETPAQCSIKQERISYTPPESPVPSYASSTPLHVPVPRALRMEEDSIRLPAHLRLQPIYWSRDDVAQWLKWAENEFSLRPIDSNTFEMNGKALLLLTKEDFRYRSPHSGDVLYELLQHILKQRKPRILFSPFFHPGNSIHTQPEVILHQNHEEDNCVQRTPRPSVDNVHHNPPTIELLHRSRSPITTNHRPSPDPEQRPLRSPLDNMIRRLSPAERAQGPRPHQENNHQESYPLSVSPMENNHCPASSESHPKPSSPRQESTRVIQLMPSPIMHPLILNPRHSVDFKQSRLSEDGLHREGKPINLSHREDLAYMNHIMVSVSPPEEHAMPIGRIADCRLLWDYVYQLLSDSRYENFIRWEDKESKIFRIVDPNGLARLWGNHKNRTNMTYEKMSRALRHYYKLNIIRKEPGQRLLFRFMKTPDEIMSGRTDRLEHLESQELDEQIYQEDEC
# Chain of ETV1 (P50549 whole entry): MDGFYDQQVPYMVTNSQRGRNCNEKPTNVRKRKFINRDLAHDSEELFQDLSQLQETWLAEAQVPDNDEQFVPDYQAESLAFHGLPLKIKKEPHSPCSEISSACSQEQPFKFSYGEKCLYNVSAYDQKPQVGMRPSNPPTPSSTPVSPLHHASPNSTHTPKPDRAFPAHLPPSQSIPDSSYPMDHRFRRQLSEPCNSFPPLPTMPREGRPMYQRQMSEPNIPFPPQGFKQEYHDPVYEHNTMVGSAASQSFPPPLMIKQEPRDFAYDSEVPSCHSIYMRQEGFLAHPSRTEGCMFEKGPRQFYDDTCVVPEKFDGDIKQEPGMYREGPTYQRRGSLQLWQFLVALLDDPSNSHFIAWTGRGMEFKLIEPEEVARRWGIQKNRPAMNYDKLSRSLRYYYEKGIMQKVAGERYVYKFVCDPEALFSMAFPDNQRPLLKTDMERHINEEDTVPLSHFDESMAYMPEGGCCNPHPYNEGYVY
# Chain of HSF1 (Q00613 whole entry): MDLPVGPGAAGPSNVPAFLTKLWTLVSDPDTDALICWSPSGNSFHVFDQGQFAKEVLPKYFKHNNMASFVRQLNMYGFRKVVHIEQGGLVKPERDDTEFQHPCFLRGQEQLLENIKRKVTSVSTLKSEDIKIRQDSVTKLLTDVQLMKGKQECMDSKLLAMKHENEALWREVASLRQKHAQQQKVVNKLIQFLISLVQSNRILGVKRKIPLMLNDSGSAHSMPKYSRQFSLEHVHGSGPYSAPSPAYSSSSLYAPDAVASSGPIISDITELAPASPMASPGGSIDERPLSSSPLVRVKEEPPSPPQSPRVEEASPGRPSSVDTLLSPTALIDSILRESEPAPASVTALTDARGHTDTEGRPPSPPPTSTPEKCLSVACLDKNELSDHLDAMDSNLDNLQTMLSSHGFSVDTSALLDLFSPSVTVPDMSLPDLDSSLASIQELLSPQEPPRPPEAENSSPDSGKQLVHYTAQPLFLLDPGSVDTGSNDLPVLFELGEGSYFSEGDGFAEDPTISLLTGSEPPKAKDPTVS
# Chain of CRX (O43186 whole entry): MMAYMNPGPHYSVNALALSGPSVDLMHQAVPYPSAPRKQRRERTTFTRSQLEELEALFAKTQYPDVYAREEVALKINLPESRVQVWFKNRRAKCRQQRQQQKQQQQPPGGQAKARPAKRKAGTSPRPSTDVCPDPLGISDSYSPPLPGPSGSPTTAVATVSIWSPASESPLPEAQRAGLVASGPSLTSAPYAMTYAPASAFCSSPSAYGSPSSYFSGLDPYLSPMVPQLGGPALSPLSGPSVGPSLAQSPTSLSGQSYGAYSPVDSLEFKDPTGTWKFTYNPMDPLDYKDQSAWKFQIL
# Chain of ELF4 (Q99607 whole entry): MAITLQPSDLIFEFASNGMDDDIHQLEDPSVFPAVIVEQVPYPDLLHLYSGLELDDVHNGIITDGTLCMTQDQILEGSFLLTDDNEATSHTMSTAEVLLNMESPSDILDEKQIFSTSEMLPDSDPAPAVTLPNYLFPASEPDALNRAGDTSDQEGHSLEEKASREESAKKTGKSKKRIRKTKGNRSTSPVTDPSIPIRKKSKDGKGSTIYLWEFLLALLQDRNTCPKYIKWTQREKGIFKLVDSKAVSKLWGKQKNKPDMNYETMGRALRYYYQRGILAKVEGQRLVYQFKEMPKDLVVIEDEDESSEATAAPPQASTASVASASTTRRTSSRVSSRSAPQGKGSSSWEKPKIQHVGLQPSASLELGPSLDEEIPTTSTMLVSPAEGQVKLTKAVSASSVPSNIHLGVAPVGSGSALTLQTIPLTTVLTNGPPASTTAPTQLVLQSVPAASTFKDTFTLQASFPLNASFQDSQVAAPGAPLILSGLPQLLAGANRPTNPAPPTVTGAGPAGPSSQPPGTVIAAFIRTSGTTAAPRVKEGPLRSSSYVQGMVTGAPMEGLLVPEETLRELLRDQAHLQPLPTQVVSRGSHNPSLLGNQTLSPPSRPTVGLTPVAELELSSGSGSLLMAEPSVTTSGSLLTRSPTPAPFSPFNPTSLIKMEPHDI
# Chain of ETV5 (P41161 whole entry): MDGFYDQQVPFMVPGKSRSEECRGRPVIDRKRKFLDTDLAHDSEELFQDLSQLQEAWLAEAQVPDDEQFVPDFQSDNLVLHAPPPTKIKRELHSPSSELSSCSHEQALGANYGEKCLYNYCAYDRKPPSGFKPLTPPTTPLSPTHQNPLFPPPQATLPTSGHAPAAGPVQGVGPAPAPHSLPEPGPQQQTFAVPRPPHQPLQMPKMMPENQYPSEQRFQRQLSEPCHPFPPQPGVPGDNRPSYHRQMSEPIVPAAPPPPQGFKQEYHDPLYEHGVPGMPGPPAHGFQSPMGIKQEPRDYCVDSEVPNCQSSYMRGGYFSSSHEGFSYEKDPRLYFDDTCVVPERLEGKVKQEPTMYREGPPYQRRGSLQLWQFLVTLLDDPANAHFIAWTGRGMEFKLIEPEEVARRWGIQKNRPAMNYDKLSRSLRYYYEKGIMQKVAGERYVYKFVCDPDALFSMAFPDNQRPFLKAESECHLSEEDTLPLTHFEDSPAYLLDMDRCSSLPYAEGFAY
sequence,measurement,setting,value
ACATTT,binding signal,FEV,"1.46 fold enrichment (6-mer frequency, TF over GST control)"
same,binding signal,ETV5,"1.44 fold enrichment (6-mer frequency, TF over GST control)"
same,binding signal,HSF1,"1.3 fold enrichment (6-mer frequency, TF over GST control)"
same,binding signal,SPIC,"1.25 fold enrichment (6-mer frequency, TF over GST control)"
same,binding signal,ELF4,"1.41 fold enrichment (6-mer frequency, TF over GST control)"
same,binding signal,ELK4,"1.36 fold enrichment (6-mer frequency, TF over GST control)"
same,binding signal,ETV2,"1.68 fold enrichment (6-mer frequency, TF over GST control)"
same,binding signal,ELF3,"1.6 fold enrichment (6-mer frequency, TF over GST control)"
same,binding signal,CRX,"1.16 fold enrichment (6-mer frequency, TF over GST control)"
same,binding signal,ETV1,"1.43 fold enrichment (6-mer frequency, TF over GST control)"
same,binding signal,ERF,"1.54 fold enrichment (6-mer frequency, TF over GST control)"
same,binding signal,ETV3L,"1.49 fold enrichment (6-mer frequency, TF over GST control)"
same,binding signal,ETS2,"1.42 fold enrichment (6-mer frequency, TF over GST control)"
same,binding signal,SPDEF,"1.41 fold enrichment (6-mer frequency, TF over GST control)"
same,binding signal,ETV7,"1.46 fold enrichment (6-mer frequency, TF over GST control)"
same,binding signal,ELF5,"1.59 fold enrichment (6-mer frequency, TF over GST control)"
same,binding signal,ETV3,"1.56 fold enrichment (6-mer frequency, TF over GST control)"
same,binding signal,ETV6,"1.56 fold enrichment (6-mer frequency, TF over GST control)"
